# Experimental data reported in PubChem BioAssay (Tox21).
# Values without a mark were called inactive. Records with an inconclusive call do not appear. Entries that show only a call come without a potency. The source made the active and inactive calls. Unless noted, calls follow the shape of the dose curve; as a rule, active = well fitted curve in the direction sought with a large enough effect in the repeat runs; inconclusive = weak or mixed curves; inactive = no such curve, though single readings can be large; an effect the other way counts as inactive or inconclusive.
# Legend:
# [1] = qHTS assay for small molecule agonists of the p53 signaling pathway (AID 651631; calls by dose curve; also: nearly all actives have a fitted effect of over 15% in size)
# Procedure, shortened: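 Fluorescence intensity from cleaved LiveBLAzer B/G substrate (2 h, room temperature) served as the signal. Beforehand, HCT-116 reporter cells bearing p53 response elements were treated 16 h at 37 °C with DMSO-dissolved compounds.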
# [2] = qHTS assay for small molecules that induce genotoxicity in human embryonic kidney cells expressing luciferase-tagged ATAD5 (AID 651632); also: nearly all actives have a fitted effect of over 15% in size
# Procedure, shortened: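 HEK293T cells carrying luciferase-tagged ATAD5 were given compound or DMSO vehicle and incubated 16 hr at 37C, 5% CO2. Luciferase activity was read after 30 min at room temperature with Amplite; a rise signals genotoxic stress.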
# [3] = qHTS assay for small molecule agonists of the p53 signaling pathway - cell viability (AID 651633; calls by dose curve;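 also: p53RE-bla HCT reporter cells with a stable beta-lactamase p53 reporter; series mostly up to about 83 µM; nearly all actives have a fitted effect of over 30% in size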)
# Procedure, shortened: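 Viability counter-read: CellTiter-Glo luminescence (30 min, room temperature) in the same p53RE-bla plates. These plates had been exposed to compounds for 16 h at 37 C.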
# [4] = qHTS assay for small molecules that induce genotoxicity in human embryonic kidney cells expressing luciferase-tagged ATAD5 - cell viability (AID 651634; calls by dose curve; also: nearly all actives have a fitted effect of over 25% in size)
# Procedure, shortened: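 HEK293T cells carrying luciferase-tagged ATAD5, 2,000 cells/well, exposed to compound for 15.5 hr at 37C. Viability read as live-cell protease activity by CellTiter-Fluor fluorescence after 30 min at 37C.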
# [5] = qHTS assay for small molecule disruptors of the mitochondrial membrane potential - cell viability (AID 720634; calls by dose curve;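 also: human HepG2 liver cancer cells; series mostly up to about 83 µM; nearly all actives have a fitted effect of over 20% in size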)
# Procedure, shortened: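 HepG2 cells, 2,000 per well, attached overnight, then treated 1 hr at 37 C, 5% CO2. Viability read as ATP by CellTiter-Glo luminescence after 30 min at room temperature. Read in the same wells as the m-MPI membrane-potential dye assay.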
# [6] = qHTS assay to test for compound auto fluorescence at 590 nm (red) in HepG2 cells (AID 720674)
# Procedure, shortened: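 1 hr compound incubation on HepG2 cells, 37 C, 5% CO2; plate read ex 540 nm / em 590 nm; intensities reported as Rose Bengal sodium equivalents.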
# [7] = qHTS assay to test for compound auto fluorescence at 535 nm (green) in HepG2 cells (AID 720675)
# [8] = qHTS assay to test for compound auto fluorescence at 460 nm (blue) in HEK293 cells (AID 720678)
# Procedure, shortened: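 Intrinsic compound fluorescence is recorded in live HEK293 cultures after overnight incubation at 37C, 5% CO2, using excitation 405 nm and emission 460 nm. Values are referenced to triamterene.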
# [9] = qHTS assay to test for compound auto fluorescence at 590 nm (red) in HEK293 cells (AID 720679)
# Procedure, shortened: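 Red autofluorescence, HEK293 cells: 2,000 cells/well; attach 4-5 hr 37C; add 23 nL cpd or DMSO; incubate o/n 37C 5% CO2; read Ex540/Em590; Rose Bengal sodium reference.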
# [10] = qHTS assay to test for compound auto fluorescence at 535 nm (green) in HEK293 cells (AID 720680)
# [11] = qHTS assay to test for compound auto fluorescence at 460 nm (blue) in HEK293 cell free culture (AID 720681)
# Procedure, shortened: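 Blue fluorescence (Ex 405/Em 460 nm, triamterene-equivalent) was read immediately after pin transfer of compound or DMSO into medium (DMEM, 10% FBS) without cells.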
# [12] = qHTS assay to test for compound auto fluorescence at 535 nm (green) in HEK293 cell free culture (AID 720682)
# Procedure, shortened: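 Intrinsic compound fluorescence is measured in culture medium containing 10% FBS, with excitation at 485 nm and detection at 535 nm, referenced to fluorescein.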
# [13] = qHTS assay to test for compound auto fluorescence at 590 nm (red) in HEK293 cell free culture (AID 720683)
# Procedure, shortened: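 Red-channel autofluorescence of compounds in culture medium (DMEM, 10% FBS), no cells, measured at 540/590 nm. Rose Bengal sodium is the reference fluorophore for equivalence.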
# [14] = qHTS assay to test for compound auto fluorescence at 590 nm (red) in HepG2 cell free culture (AID 720684)
# Procedure, shortened: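 Steps: dispense MEM/10% FBS medium, no cells; pin compound or DMSO vehicle; read red channel, Ex/Em 540/590 nm. Output given as Rose Bengal sodium equivalents.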
# [15] = qHTS assay to test for compound auto fluorescence at 460 nm (blue) in HepG2 cell free culture (AID 720685)
# Procedure, shortened: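 Compound (23 nL) or DMSO pinned into cell-free MEM with 10% FBS; blue fluorescence read at 405/460 nm excitation/emission, expressed as auto-fluorescence equivalency to triamterene.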
# [16] = qHTS assay to test for compound auto fluorescence at 535 nm (green) in HepG2 cell free culture (AID 720686)
# [17] = qHTS assay to test for compound auto fluorescence at 460 nm (blue) in HepG2 cells (AID 720687)
# Procedure, shortened: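 Blue-channel autofluorescence (Ex/Em 405/460 nm, triamterene-equivalent) was measured after 1 hr compound exposure at 37 C, 5% CO2. Cells were HepG2, plated overnight at 37 C in MEM plus 10% FBS.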
# [18] = target: Glucocorticoid receptor (Homo sapiens) (UniProt P04150); assay: qHTS assay to identify small molecule agonists of the glucocorticoid receptor (GR) signaling pathway (AID 720691; active = well fitted activation curve with a large enough effect in the signal ratio in the repeat runs, not every such curve was filed as active; the % refers to the signal ratio)
# Procedure, shortened: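 GR-bla HeLa cells carrying a GRE-driven beta-lactamase reporter, exposed to compounds for 18 h at 37 C. Reporter activation read as fluorescence after 2 h with LiveBLAzer B/G FRET substrate at room temperature.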
# [19] = target: Glucocorticoid receptor (Homo sapiens) (UniProt P04150); assay: qHTS assay to identify small molecule antagonists of the glucocorticoid receptor (GR) signaling pathway (AID 720692; active = well fitted inhibition curve with a large enough effect in the signal ratio in the repeat runs, not every such curve was filed as active; the % refers to the signal ratio)
# Procedure, shortened: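 GR-bla HeLa cells carrying a GRE-driven beta-lactamase reporter received compound after 4 h plating, then dexamethasone (5 nM final). After 18 h at 37C, the FRET substrate was loaded for 2 h at room temperature and fluorescence read.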
# [20] = qHTS assay for small molecule disruptors of the mitochondrial membrane potential (AID 720635); also: potency is read from the fitted curve at half-maximal effect
# Procedure, shortened: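 Mitochondrial membrane potential tracked with Mito-MPS dye, red aggregates (ex 540/em 590 nm) against green monomers (ex 490/em 535 nm). Compound treatment 1 hr at 37C, dye 30 min in HepG2.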
# Sequence of Glucocorticoid receptor (Homo sapiens) (P04150 whole entry, looked up): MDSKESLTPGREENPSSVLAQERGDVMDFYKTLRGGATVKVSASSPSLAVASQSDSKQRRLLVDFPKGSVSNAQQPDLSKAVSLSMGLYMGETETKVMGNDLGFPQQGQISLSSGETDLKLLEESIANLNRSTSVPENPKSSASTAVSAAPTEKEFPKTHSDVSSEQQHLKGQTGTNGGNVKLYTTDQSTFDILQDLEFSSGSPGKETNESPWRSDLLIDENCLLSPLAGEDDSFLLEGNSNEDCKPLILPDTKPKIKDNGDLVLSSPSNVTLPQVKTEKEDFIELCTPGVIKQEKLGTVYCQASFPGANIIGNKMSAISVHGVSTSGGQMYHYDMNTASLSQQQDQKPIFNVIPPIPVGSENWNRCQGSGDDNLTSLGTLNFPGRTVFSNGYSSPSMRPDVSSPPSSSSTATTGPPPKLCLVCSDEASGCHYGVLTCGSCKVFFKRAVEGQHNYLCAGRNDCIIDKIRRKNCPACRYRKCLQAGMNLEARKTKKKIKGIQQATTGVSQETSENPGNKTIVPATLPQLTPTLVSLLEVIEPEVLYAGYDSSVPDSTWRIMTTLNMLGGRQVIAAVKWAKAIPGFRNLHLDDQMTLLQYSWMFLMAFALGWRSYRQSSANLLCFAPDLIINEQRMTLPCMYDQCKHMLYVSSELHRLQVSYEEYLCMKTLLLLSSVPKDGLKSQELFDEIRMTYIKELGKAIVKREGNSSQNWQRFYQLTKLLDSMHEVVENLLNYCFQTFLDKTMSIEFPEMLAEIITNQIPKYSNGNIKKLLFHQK
smiles,measurement,setting,value
C=C(C)C(=O)OCCCC,Potency,[1],inactive
same,Potency,[2],inactive
same,outcome,[3],inactive
same,outcome,[4],inactive
same,outcome,[5],inactive
same,outcome,[6],inactive
same,outcome,[7],inactive
same,outcome,[8],inactive
same,outcome,[9],inactive
same,outcome,[10],inactive
same,outcome,[11],inactive
same,outcome,[12],inactive
same,outcome,[13],inactive
same,outcome,[14],inactive
same,outcome,[15],inactive
same,outcome,[16],inactive
same,outcome,[17],inactive
C=CC(=O)CC,Potency,[1],inactive
same,Potency,[2],inactive
same,outcome,[3],inactive
same,outcome,[4],inactive
same,outcome,[5],inactive
same,outcome,[6],inactive
same,outcome,[7],inactive
same,outcome,[8],inactive
same,outcome,[9],inactive
same,outcome,[10],inactive
same,outcome,[11],inactive
same,outcome,[12],inactive
same,outcome,[13],inactive
same,outcome,[14],inactive
same,outcome,[15],inactive
same,outcome,[16],inactive
same,outcome,[17],inactive
Cc1ccc(S(=O)(=O)NC(=O)NN2CC3CCCC3C2)cc1 (centres undefined),Potency,[1],inactive
same,Potency,[2],inactive
same,outcome,[3],inactive
same,outcome,[4],inactive
same,outcome,[5],inactive
same,"fluorescence, relative to Rose Bengal",[6],0.0207% [at 18.6 µM]
same,"fluorescence, % of fluorescein control",[7],0.0063% [at 18.6 µM]
same,"fluorescence, % of triamterene",[8],-0.0452% [at 18.6 µM]
same,"fluorescence, % of fluorescent control",[9],-0.0362% [at 18.6 µM]
same,"fluorescence, % of fluorescein",[10],-0.0141% [at 18.6 µM]
same,"fluorescence, % of fluorescent control",[11],0.0029% [at 18.6 µM]
same,activity change,[12],-0.0097% [at 18.6 µM]
same,"fluorescence, % of fluorescent control",[13],0.167% [at 18.6 µM]
same,"fluorescence, % of fluorescent control",[15],-0.0187% [at 18.6 µM]
same,"fluorescence, % of fluorescein control",[16],-0.0072% [at 18.6 µM]
same,"fluorescence, % of fluorescent control",[17],-0.0447% [at 18.6 µM]
COC(=O)c1ccccc1Cl,Potency,[1],inactive
same,outcome,[3],inactive
same,outcome,[4],inactive
same,outcome,[5],inactive
same,outcome,[6],inactive
same,outcome,[7],inactive
same,outcome,[8],inactive
same,outcome,[9],inactive
same,outcome,[10],inactive
same,outcome,[11],inactive
same,outcome,[12],inactive
same,outcome,[13],inactive
same,outcome,[14],inactive
same,outcome,[15],inactive
same,outcome,[16],inactive
same,outcome,[17],inactive
same,Potency,[18],inactive
same,outcome,[19],inactive
CCO[Si](CC(C)C)(OCC)OCC,Potency,[1],inactive
same,outcome,[3],inactive
same,outcome,[4],inactive
same,outcome,[5],inactive
same,Potency,[20],27.3 µM (active)
same,outcome,[7],inactive
same,outcome,[8],inactive
same,outcome,[9],inactive
same,outcome,[10],inactive
same,outcome,[11],inactive
same,outcome,[12],inactive
same,outcome,[13],inactive
same,outcome,[14],inactive
same,outcome,[15],inactive
same,outcome,[16],inactive
same,outcome,[17],inactive
same,Potency,[18],inactive
CC(C)OC(=O)C(C(=O)OC(C)C)=C1SC=CS1,Potency,[1],inactive
same,Potency,[2],inactive
same,outcome,[3],inactive
same,outcome,[4],inactive
same,outcome,[7],inactive
same,outcome,[8],inactive
same,outcome,[10],inactive
same,outcome,[11],inactive
same,outcome,[12],inactive
same,outcome,[13],inactive
same,outcome,[14],inactive
same,outcome,[15],inactive
same,outcome,[16],inactive
same,outcome,[17],inactive
same,Potency,[18],inactive
same,outcome,[19],inactive
CNCCc1ccccn1,Potency,[1],inactive
same,outcome,[3],inactive
same,outcome,[4],inactive
same,outcome,[5],inactive
same,"fluorescence, relative to Rose Bengal",[6],0.136% [at 18.6 µM]
same,"fluorescence, % of fluorescein control",[7],-0.0784% [at 18.6 µM]
same,"fluorescence, % of triamterene",[8],0.106% [at 18.6 µM]
same,"fluorescence, % of fluorescent control",[9],0.589% [at 18.6 µM]
same,"fluorescence, % of fluorescein",[10],-0.0419% [at 18.6 µM]
same,"fluorescence, % of fluorescent control",[11],0.0128% [at 18.6 µM]
same,activity change,[12],-0.037% [at 18.6 µM]
same,"fluorescence, % of fluorescent control",[13],-0.0269% [at 18.6 µM]
same,"fluorescence, % of Rose Bengal",[14],0.0243% [at 18.6 µM]
same,"fluorescence, % of fluorescent control",[15],0.0418% [at 18.6 µM]
same,"fluorescence, % of fluorescein control",[16],-0.0162% [at 18.6 µM]
same,"fluorescence, % of fluorescent control",[17],0.114% [at 18.6 µM]
same,Potency,[18],inactive
same,outcome,[19],inactive
CC[N+](C)(CC)CC,Potency,[1],inactive
same,outcome,[3],inactive
same,outcome,[4],inactive
same,outcome,[5],inactive
same,outcome,[6],inactive
same,outcome,[7],inactive
same,outcome,[8],inactive
same,outcome,[9],inactive
same,outcome,[10],inactive
same,outcome,[11],inactive
same,outcome,[12],inactive
same,outcome,[13],inactive
same,outcome,[14],inactive
same,outcome,[15],inactive
same,outcome,[16],inactive
same,outcome,[17],inactive
same,Potency,[18],inactive
same,outcome,[19],inactive
O=S(=O)(O)c1ccc(Cl)cc1,Potency,[1],inactive
same,outcome,[3],inactive
same,outcome,[4],inactive
same,outcome,[5],inactive
same,outcome,[6],inactive
same,outcome,[7],inactive
same,outcome,[8],inactive
same,outcome,[9],inactive
same,outcome,[10],inactive
same,outcome,[11],inactive
same,outcome,[12],inactive
same,outcome,[13],inactive
same,outcome,[14],inactive
same,outcome,[15],inactive
same,outcome,[16],inactive
same,outcome,[17],inactive
same,Potency,[18],inactive
same,outcome,[19],inactive
O=C(O)CCC(=O)Nc1ccc(S(=O)(=O)Nc2nccs2)cc1,Potency,[1],inactive
same,outcome,[3],inactive
same,outcome,[4],inactive
same,outcome,[5],inactive
same,Potency,[20],inactive
same,"fluorescence, relative to Rose Bengal",[6],-0.131% [at 18.6 µM]
same,"fluorescence, % of fluorescein control",[7],-0.003% [at 18.6 µM]
same,"fluorescence, % of triamterene",[8],0.029% [at 18.6 µM]
same,"fluorescence, % of fluorescent control",[9],-0.0693% [at 18.6 µM]
same,"fluorescence, % of fluorescein",[10],0.032% [at 18.6 µM]
same,"fluorescence, % of fluorescent control",[11],-0.0604% [at 18.6 µM]
same,activity change,[12],0.0309% [at 18.6 µM]
same,"fluorescence, % of fluorescent control",[13],0.0244% [at 18.6 µM]
same,"fluorescence, % of Rose Bengal",[14],0.477% [at 18.6 µM]
same,"fluorescence, % of fluorescent control",[15],-0.0059% [at 18.6 µM]
same,"fluorescence, % of fluorescein control",[16],0.022% [at 18.6 µM]
same,"fluorescence, % of fluorescent control",[17],-0.0217% [at 18.6 µM]
same,Potency,[18],inactive
same,outcome,[19],inactive
